Results taken from PubChem BioAssay (Tox21).
Records with an inconclusive call do not appear. A call without a number means that no potency is given here. A number with no mark means an inactive call. The source made the active and inactive calls. Calls follow the shape of the dose curve; as a rule, active = well fitted curve in the direction sought with a large enough effect in the repeat runs; inconclusive = weak or mixed curves; inactive = no such curve, though single readings can be large; an effect the other way counts as inactive or inconclusive.

Legend:
[1] = qHTS RealTime-Glo MT Cell Viability Assay in HEK293 cells - 16 hour (AID 1224872); also: top concentration of the series differs between compounds; nearly all actives have a fitted effect of over 50% in size
Summary of the method: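 Luminescence generated by NanoLuc from substrate produced by living HEK293 cells served as the viability signal. Each value reflects the reading at its stated time point during continuous 40 h compound exposure at 37 C.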

[2] = qHTS RealTime-Glo MT Cell Viability Assay in HepG2 cells - 8 hour (AID 1224873); also: nearly all actives have a fitted effect of over 55% in size
Summary of the method: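 HepG2 cells (600/well) mixed with RealTime-Glo MT reagent, settled 5 h at 37 C/5% CO2 before compound addition. Nonlytic NanoLuc luminescence from viable-cell prosubstrate reduction read repeatedly during 40 h treatment at 37 C.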

[3] = qHTS RealTime-Glo MT Cell Viability Assay in HEK293 cells - 40 hour (AID 1224874); conditions: RealTime-Glo luminescence; max response: stronger effect = lower value; also: nearly all actives have a fitted effect of over 50% in size
Summary of the method: (§1)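 600 HEK293 cells per well, dispensed already mixed with RealTime-Glo MT reagents. Compound dosing came 5 h later. The same wells were read for luminescence at 0, 8, 16, 24, 32 and 40 h of exposure at 37 C.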

[4] = A CellTox Green Cytotoxicity Assay to monitor cytotoxicity in HEK293 cells - 24 hour (AID 1224875); also: series mostly up to about 77 µM; nearly all actives have a fitted effect of over 45% in size
Summary of the method: (§2)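 Dead-cell fluorescence measured kinetically: asymmetric cyanine dye, HEK293, 600 cells/well, 5 h settle, 23 nL cpd/DMSO, 37 C, reads 0–40 h every 8 h.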

[5] = A CellTox Green Cytotoxicity Assay to monitor cytotoxicity in HepG2 cells - 16 hour (AID 1224876); also: nearly all actives have a fitted effect of over 45% in size
Summary of the method: (§3)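 First, HepG2 cells (600/well) mixed with reagent were plated; second, after 5 h at 37 C they received compounds via pintool; third, fluorescence was measured at 0 h through 40 h at 8 h intervals.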

[6] = qHTS RealTime-Glo MT Cell Viability Assay in HepG2 cells - 32 hour (AID 1224877); also: nearly all actives have a fitted effect of over 55% in size
Summary of the method: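 Tox21 10K library screened in qHTS format on HepG2 cells carrying RealTime-Glo reagents. Compounds were added after a 5 h preincubation, and the luminescent signal from continuous culture was measured repeatedly during 40 h treatment.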

[7] = A CellTox Green Cytotoxicity Assay to monitor cytotoxicity in HepG2 cells - 24 hour (AID 1224878); also: nearly all actives have a fitted effect of over 45% in size
Summary of the method: as §3

[8] = A CellTox Green Cytotoxicity Assay to monitor cytotoxicity in HepG2 cells - 40 hour (AID 1224879); also: nearly all actives have a fitted effect of over 40% in size
Summary of the method: as §3

[9] = qHTS RealTime-Glo MT Cell Viability Assay in HEK293 cells - 0 hour (AID 1224880); also: nearly all actives have a fitted effect of over 45% in size; also: potency is read from the fitted curve at half-maximal effect
Summary of the method: as §1

[10] = A CellTox Green Cytotoxicity Assay to monitor cytotoxicity in HEK293 cells - 32 hour (AID 1224881); also: nearly all actives have a fitted effect of over 40% in size
Summary of the method: as §2

Structure (SMILES) | Potency [1] | outcome [2] | max response [3] | Potency [4] | Potency [5] | Potency [6] | Potency [7] | Potency [8] | Potency [9] | Potency [10]
CCC(=O)O[C@]1(C(=O)COC)[C@@H](C)C[C@H]2[C@@H]3CCC4=CC(=O)C=C[C@]4(C)C3(F)[C@@H](O)C[C@@]21C (stereo partly specified) | inactive | inactive | -19.2% | inactive | inactive | inactive | inactive | inactive | inactive | inactive
CNc1ccccc1 | inactive | inactive | 4.77% | inactive | inactive | inactive | inactive | inactive | inactive | inactive
O=C(c1ccco1)N1CCNCC1 | inactive | inactive | 3.57% | inactive | inactive | inactive | inactive | inactive | inactive | inactive
CC(C)Cc1nccs1 | inactive | inactive | 3.56% | inactive | inactive | inactive | inactive | inactive | inactive | inactive
CCCC(=O)OCCC(C)C | inactive | inactive | -1.39% | inactive | inactive | inactive | inactive | inactive | inactive | inactive
CCC(C)C1N=C(C)C(C)S1 (stereo unspecified) | inactive | inactive | 6.11% | inactive | inactive | inactive | inactive | inactive | inactive | inactive
Cc1cccc(C)c1NC(=O)CN1CCCC1 | inactive | inactive | 8.7% | inactive | inactive | inactive | inactive | inactive | inactive | inactive
C/C(=C\C(C)CC(C)CC(C)C)C1CC(=O)OC1=O (stereo unspecified) | inactive | inactive | -12% | inactive | inactive | inactive | inactive | inactive | inactive | inactive
O=C(O)CCc1nc2ccccc2[nH]1 | inactive | inactive | 11% | inactive | inactive | inactive | inactive | inactive | inactive | inactive
OCCOc1cccc(OCCO)c1 | inactive | inactive | 12.3% | inactive | inactive | inactive | inactive | inactive | inactive | inactive
COC(=O)/C=C/C(C)=C\C=C\C(C)=C\C=C\C=C(C)\C=C\C=C(C)\C=C\C(=O)O | inactive | inactive | 1.87% | inactive | inactive | inactive | inactive | inactive | inactive | inactive
CC(C)(C)N | inactive | inactive | 1.55% | inactive | inactive | inactive | inactive | inactive | inactive | inactive
CC(=O)CC/C=C(\C)CC/C=C(\C)CC/C=C(\C)CCC=C(C)C | inactive | inactive | 4.5% | inactive | inactive | inactive | inactive | inactive | inactive | inactive
Cc1ccccc1CCO | inactive | inactive | 5.71% | inactive | inactive | inactive | inactive | inactive | inactive | inactive
CCCCCO | inactive | inactive | 1.46% | inactive | inactive | inactive | inactive | inactive | inactive | inactive
C=C(C)C(=O)OCCCCCCCCCCOC(=O)C(=C)C | inactive | inactive | -16.4% | inactive | inactive | inactive | inactive | inactive | inactive | inactive
C=CC(C)CCC=C(C)C (stereo unspecified) | inactive | inactive | 0.513% | inactive | inactive | inactive | inactive | inactive | inactive | inactive
CCOc1ccc(NC(C)=O)cc1N | inactive | inactive | 3.81% | inactive | inactive | inactive | inactive | inactive | inactive | inactive
CCCCCCCCS | inactive | inactive | 7.45% | inactive | inactive | inactive | inactive | inactive | inactive | inactive
Nc1ncnc2c1ncn2[C@@H]1O[C@H](CO)[C@@H](O)[C@H]1O | inactive | inactive | 6.09% | inactive | inactive | inactive | inactive | inactive | inactive | inactive
COc1cc(C)c(Cc2cnc(N)nc2N)cc1OC | inactive | inactive | 5.82% | inactive | inactive | inactive | inactive | inactive | inactive | inactive
C=CCCC | inactive | inactive | 18% | inactive | inactive | inactive | inactive | inactive | inactive | inactive
CC1(C)C(=O)NC(=O)N1CO | inactive | inactive | 9.14% | inactive | inactive | inactive | inactive | inactive | inactive | inactive

Structure (SMILES) | Potency [1] | outcome [2] | max response [3] | Potency [4] | Potency [5] | Potency [6] | Potency [7] | Potency [8] | Potency [9] | Potency [10]
O=c1[nH]nc(-c2ccc([N+](=O)[O-])o2)o1 | inactive | inactive | -1.91% | inactive | inactive | inactive | inactive | inactive | inactive | inactive
CCCOC(C)=O | inactive | inactive | -1.95% | inactive | inactive | inactive | inactive | inactive | inactive | inactive
CCOCCn1c(N2CCCN(C)CC2)nc2ccccc21 | inactive | inactive | -3.4% | inactive | inactive | inactive | inactive | inactive | inactive | inactive
C=CC(=O)OCCCCCCCCCC | inactive | inactive | 12.1% | inactive | inactive | inactive | inactive | inactive | inactive | inactive
O=C(O)c1ccncc1 | inactive | inactive | 9.67% | inactive | inactive | inactive | inactive | inactive | inactive | inactive
NC(=O)c1ccccc1 | inactive | inactive | 1.7% | inactive | inactive | inactive | inactive | inactive | inactive | inactive
CCCCC(CC)COCCC#N (stereo unspecified) | inactive | inactive | 12.6% | inactive | inactive | inactive | inactive | inactive | inactive | inactive
Nc1ccc(F)cc1F | inactive | inactive | -13.8% | inactive | inactive | inactive | inactive | inactive | inactive | inactive
O=C(O)c1cc(C(=O)O)cc([N+](=O)[O-])c1 | inactive | inactive | 8.3% | inactive | inactive | inactive | inactive | inactive | inactive | inactive
Nc1nc(Cl)nc2c1ncn2[C@H]1C[C@H](O)[C@@H](CO)O1 | inactive | inactive | -25.7% | inactive | inactive | inactive | inactive | inactive | inactive | inactive
N#CCCCC(C#N)CCC#N (stereo unspecified) | inactive | inactive | 17.1% | inactive | inactive | inactive |  | inactive | inactive | inactive
O=C(O)c1cccnc1Nc1cccc(C(F)(F)F)c1 | inactive | inactive | -4.24% | inactive | inactive | inactive | inactive | inactive |  | inactive
CCCCCCCCCCCCN1CCOCC1 | inactive | inactive | 4.57% | inactive | inactive | inactive | inactive | inactive |  | inactive
Cc1nc(C)c(C)nc1C | inactive | inactive | -5.51% | inactive | inactive | inactive |  | inactive | inactive | inactive
CC(C)=CCCC(C)C=O (stereo unspecified) | inactive | inactive | 3.8% | inactive | inactive | inactive |  | inactive | inactive | inactive
CC(C)(C)c1cc(C=O)cc(C(C)(C)C)c1O | inactive | inactive | -0.177% | inactive | inactive | inactive | inactive | inactive | inactive | inactive
CCCCOc1ccc(N)cc1 | inactive | inactive | 0.387% | inactive | inactive | inactive | inactive | inactive | inactive | inactive
CCN(CC)CC(=O)OCC(=O)[C@@]1(O)CC[C@H]2[C@@H]3CCC4=CC(=O)CC[C@]4(C)[C@H]3[C@@H](O)C[C@@]21C | inactive | inactive | -1.53% | inactive | inactive | inactive | inactive | inactive | 1.9 µM (active) | inactive
CCCCCCCCCCCCCCCCC(=O)O | inactive | inactive | 3.49% | inactive | inactive | inactive | inactive | inactive |  | inactive
CC(C)(C(=O)O)c1ccc(C(O)CCCN2CCC(C(O)(c3ccccc3)c3ccccc3)CC2)cc1 (stereo unspecified) | inactive | inactive | 1.75% | inactive | inactive | inactive | inactive | inactive |  | inactive
CC(COc1ccccc1)NC(C)C(O)c1ccc(O)cc1 (stereo unspecified) | inactive | inactive | -6.13% | inactive | inactive | inactive |  | inactive | inactive | inactive
CC(Cc1ccccc1)(NC(=O)CN)c1ccccc1 (stereo unspecified) | inactive | inactive | -3.14% | inactive | inactive | inactive | inactive | inactive |  | inactive
